Measurements published in PubChem BioAssay (NCATS).
Results filed as inconclusive are left out. Activity calls are given as the source filed them. Calls follow the shape of the dose curve; as a rule, active = well fitted inhibition curve with a large enough effect; inconclusive = small, poorly fitted or top-dose-only effect; inactive = flat fitted curve, though single readings scatter. Where a SMILES comes first, the peptide text is derived from it. Bridges are numbered along the chain shown (N, C = ends). [ ]: non-standard residue; d: D form. hArg = N=C(N)NCCCC[C@H](N)C(=O)O; Mpa = O=C(O)CCS

Experiments:
Test in all cases: qHTS profiling for inhibitors of Plasmodium falciparum proliferation (AID 504749); also: nearly all actives have a fitted effect of over 60% in size
Conditions in all cases: P. falciparum in erythrocytes, SYBR Green DNA, 72 h; series mostly up to 28.7 µM
AS120 = system: AS120
Procedure, shortened: (§1)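 Three-day growth assay of blood-stage parasites in erythrocytes (0.3% parasitemia, 2.5% hematocrit) at 37 C, 5% CO2, quantified by SYBR Green DNA staining after overnight detergent lysis.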

ATS189 = system: ATS189
Procedure, shortened: as §1

ATS95 = system: ATS95
Procedure, shortened: as §1

C2A = system: C2A
Procedure, shortened: as §1

CP185 = system: CP185
Procedure, shortened: as §1

CP191 = system: CP191
Procedure, shortened: as §1

CP192 = system: CP192
Procedure, shortened: as §1

CP194 = system: CP194
Procedure, shortened: as §1

CP201 = system: CP201
Procedure, shortened: as §1

CP203 = system: CP203
Procedure, shortened: as §1

Measured: Potency

O=C1c2cccc(O)c2C(=O)c2c(O)cccc21
not listed: CP203
inactive: all other assays above

CC1CCc2cc(F)cc3c(=O)c(C(=O)O)cn1c23 (stereo not drawn)
inactive: all assays above

CCN(CC)CCc1nc(-c2ccccc2)no1
inactive: all assays above

CCCCCCCCCCCCCCCCN
inactive: all assays above

CC(CSC(=O)c1ccccc1)C(=O)N1C[C@@H](Sc2ccccc2)C[C@H]1C(=O)O (stereo partly drawn)
inactive: all assays above

CCCOC(=O)c1ccc(N)cc1
inactive: all assays above

CN(C(=O)c1c(O)c2ccccc2n(C)c1=O)c1ccccc1
inactive: all assays above

CCS(=O)(=O)CCn1c([N+](=O)[O-])cnc1C
inactive: all assays above

CCCCCC(N)=O
inactive: all assays above

CCN(CC)C(=O)c1cccc(C)c1
inactive: all assays above

O=C(O)CCCc1ccccc1
inactive: all assays above

COc1ccc(O)cc1
inactive: all assays above

Cc1c(C)c2c(c(C)c1OC(=O)c1cccnc1)CC[C@@](C)(CCC[C@H](C)CCC[C@H](C)CCCC(C)C)O2
inactive: all assays above

NNC(=O)CP(=O)(c1ccccc1)c1ccccc1
inactive: all assays above

COc1ccc(C(=O)NCc2ccc(OCCN(C)C)cc2)cc1OC
inactive: all assays above

CCCNC(C)(C)COC(=O)c1ccccc1
not listed: CP203
inactive: all other assays above

Cc1cc(NC(=O)C2=C(O)c3ccccc3S(=O)(=O)N2C)no1
inactive: all assays above

Cc1cc(C)nc(NS(=O)(=O)c2ccc(N)cc2)n1
inactive: all assays above

NC(=O)NS(=O)(=O)c1ccc(N)cc1
inactive: all assays above

NS(=O)(=O)c1ccc(C(=O)O)cc1
inactive: all assays above

Cc1c(NC(=O)c2cccnc2)c(=O)n(-c2ccccc2)n1C
inactive: all assays above

CCCCCCCC(=O)OCC(O)CO (stereo not drawn)
inactive: all assays above

Cc1ccc(S(=O)(=O)NC(=O)NC2CCCCCCC2)cc1
inactive: all assays above

Cn1c([N+](=O)[O-])cnc1COC(N)=O
inactive: all assays above

Nc1ncnc2c1ncn2[C@@H]1O[C@H](COP(=O)(O)O)[C@@H](O)[C@H]1O
inactive: all assays above

CC(=O)NS(=O)(=O)c1ccc(N)cc1
inactive: all assays above

COc1ccc(Cc2cnc(N)nc2N)cc1OC
inactive: all assays above

CC(N)CCCC(C)(C)O (stereo not drawn)
inactive: all assays above

Cc1cccc(C(=O)O)c1O
inactive: all assays above

CN1CCCN=C1COC(=O)C(O)(c1ccccc1)C1CCCCC1 (stereo not drawn)
inactive: all assays above

Cc1ncc(CO)c(CN)c1O
inactive: all assays above

CC1CC(OC(=O)c2ccccc2O)CC(C)(C)C1 (stereo not drawn)
inactive: all assays above

Cc1c(I)c(=O)n(-c2ccccc2)n1C
inactive: all assays above

NC(=O)[C@@H]1CSSCCC(=O)N[C@@H](CCCCN=C(N)N)C(=O)NCC(=O)N[C@@H](CC(=O)O)C(=O)N[C@@H](Cc2c[nH]c3ccccc23)C(=O)N2CCC[C@H]2C(=O)N1 ([Mpa][hArg]GDWPC-NH2; disulfide 1-7)
inactive: all assays above

O=c1[nH]c(=O)c2ccccc2o1
inactive: all assays above

Cc1onc(-c2ccccc2)c1-c1ccc(S(N)(=O)=O)cc1
inactive: all assays above

Nc1ccc(C(=O)Oc2ccccc2)c(O)c1
inactive: all assays above

OCC(O)CS (stereo not drawn)
inactive: all assays above

O=C1c2ccccc2S(=O)(=O)N1CCCCN1CCN(c2ncccn2)CC1
inactive: all assays above

C[C@@H]1O[C@@H](OC[C@H]2O[C@@H](Oc3c(-c4ccc(O)c(O)c4)oc4cc(O)cc(O)c4c3=O)[C@H](O)[C@@H](O)[C@@H]2O)[C@H](O)[C@H](O)[C@H]1O
inactive: all assays above

CC(O)CCCCn1c(=O)c2c(ncn2C)n(C)c1=O (stereo not drawn)
inactive: all assays above

CC(=O)Oc1cccc(C)c1
inactive: all assays above

CCOC(=O)[C@H](CCc1ccccc1)N[C@@H](C)C(=O)N1CCC[C@H]1C(=O)O
inactive: all assays above

O=C(O)c1ccc[n+]([O-])c1
inactive: all assays above

COc1cc(O)cc(O)c1
inactive: all assays above

CCCCCCCCCCCCCCCCC(C(=O)O)C(O)(CC(=O)O)C(=O)O (stereo not drawn)
inactive: all assays above

CC(=O)NCc1c(I)c(NC(C)=O)c(I)c(C(=O)O)c1I
inactive: all assays above

O=C(/C=C/c1ccccc1)OCc1ccccc1
inactive: all assays above

CC[N+](CC)(CC(=O)Nc1c(C)cccc1C)Cc1ccccc1
inactive: all assays above

CN1CCN(C(=O)C2CCCCC2)CC1
inactive: all assays above

CC(C)c1cc2c(cc1S(=O)(=O)O)[C@@]1(C)CCC[C@@](C)(C(=O)O)[C@@H]1CC2
inactive: all assays above

O=C(O)c1ccccc1C(=O)Nc1ccc(S(=O)(=O)Nc2nccs2)cc1
inactive: all assays above

CCCC(O)C(CC)CO (stereo not drawn)
inactive: all assays above

Cc1ccsc1C(=CCCN1CCC[C@@H](C(=O)O)C1)c1sccc1C
inactive: all assays above

CCCCC1(COC(=O)CCC(=O)O)C(=O)N(c2ccccc2)N(c2ccccc2)C1=O
inactive: all assays above

Cc1ccccc1N=Nc1ccc(N=Nc2c(O)ccc3ccccc23)c(C)c1
inactive: all assays above

Cc1ccc(S(=O)(=O)NC(=O)NC2CCCCC2)cc1
inactive: all assays above

O=C1CC[C@@H](C(=O)O)N1
inactive: all assays above

O=C(O)CCC(=O)O
inactive: all assays above

Nc1ccncc1N
inactive: all assays above

NS(=O)(=O)c1cc2c(cc1C(F)(F)F)NCNS2(=O)=O
inactive: all assays above

CN/C(=C\[N+](=O)[O-])NCCSCc1csc(CN(C)C)n1
inactive: all assays above

O=C(O)Cc1ccc(CCNS(=O)(=O)c2ccc(Cl)cc2)cc1
inactive: all assays above

CCc1nnc(NS(=O)(=O)c2ccc(N)cc2)s1
inactive: all assays above

CC(=O)Nc1ccc(C(=O)O)cc1
inactive: all assays above

O=C(O)CCCCC1CCSS1 (stereo not drawn)
inactive: all assays above

COc1ccccc1OC(=O)Oc1ccccc1OC
inactive: all assays above

COC(=O)c1ccccc1C(=O)c1ccc(OCCN2CCCCC2)cc1
inactive: all assays above

O=C(O)Cn1c(C(=O)Nc2nc(-c3ccccc3Cl)cs2)cc2ccccc21
inactive: all assays above

CC(C(=O)O)c1ccc2c(c1)Cc1cccnc1O2 (stereo not drawn)
inactive: all assays above

NCC1CCC(C(=O)Oc2ccc(CCC(=O)O)cc2)CC1 (stereo not drawn)
inactive: all assays above

O=C(Cn1ccnc1[N+](=O)[O-])NCCO
inactive: all assays above

CCOc1cc(NC(C)=O)ccc1C(=O)OC
inactive: all assays above

O=C(O)c1ccc(OCCCOc2ccc(C(=O)O)cc2)cc1
inactive: all assays above

c1ccc2[nH]ccc2c1
inactive: all assays above

C=CCSCC1Nc2cc(Cl)c(S(N)(=O)=O)cc2S(=O)(=O)N1 (stereo not drawn)
inactive: all assays above

Cc1c(C(=O)NCCO)[n+](=O)c2ccccc2n1[O-]
inactive: all assays above

CC1CCN(CCCC(=O)c2ccc(F)cc2)CC1
inactive: all assays above

COc1nccnc1NS(=O)(=O)c1ccc(N)cc1
inactive: all assays above

Cc1ccc(C(C)C)c(O)c1
inactive: all assays above

CC(C)C[C@@H](N)C(=O)O
inactive: all assays above

O=c1[nH]c2cc(C(F)(F)F)c(N3CCOCC3)cc2n(CP(=O)(O)O)c1=O
inactive: all assays above

CNCc1ccccc1
inactive: all assays above

O=c1[nH]cnc2nc[nH]c12
inactive: all assays above

CCCCCCCCCCCCCCCCCCO
inactive: all assays above

Cc1c(Cn2ccnc2)c2ccccc2n1CCC(=O)O
inactive: all assays above

O=C(Cn1ccnc1[N+](=O)[O-])NCc1ccccc1
inactive: all assays above

O=C(NCN1CCOCC1)c1cnccn1
inactive: all assays above

O=C(O)Cc1cn(-c2ccccc2)nc1-c1ccc(Cl)cc1
inactive: all assays above

N[C@@H](Cc1ccc(O)cc1)C(=O)O
inactive: all assays above

COc1ccc(NS(=O)(=O)c2ccc(N)cc2)nn1
inactive: all assays above

COC(=O)c1cccnc1
inactive: all assays above

CC(=O)Nc1cccc(O)c1
inactive: all assays above

O=C(CN1CCNCC1)NC1CCCCC1
inactive: all assays above

Nc1ccc(S(=O)(=O)c2ccc(N)cc2)cc1
inactive: all assays above

CC(=O)Oc1cccc(O)c1
inactive: all assays above

O=C(O)c1ccccc1OP(=O)(O)O
inactive: all assays above

C=CCNC(N)=S
inactive: all assays above
